Test [1] concerns the target Glucocorticoid receptor (Homo sapiens) (UniProt P04150). Put plainly: GR-EFC Redistribution (AID 451; calls by dose curve; note: potency is the fitted concentration of half-maximal effect). Conditions: CHO-K1 GR-EFC translocation, beta-gal luminescence, 2 h. The procedure, abridged: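 CHO-K1 cells stably expressing nuclear-localized β-gal enzyme acceptor and GR fused C-terminally to the enzyme donor fragment; ligand-driven nuclear translocation restores β-gal by complementation. Compounds titrated up to 46 uM final, 2 h at 37 °C; luminescence read.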

Test [2] deals with 3',5'-cyclic-AMP phosphodiesterase 4B (Homo sapiens) (UniProt Q07343). Put plainly: qHTS Assay for Inhibitors of PDE-IV (AID 607; active = well fitted activation curve with a large enough effect in the main read-out, with a control signal flat, not every such curve was filed as active; note: % of control where 0% means no effect). Particulars: HEK293 ACTOne CNG channel cells, membrane potential fluorescence; series mostly up to 22.9 µM. The procedure, abridged:
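HEK293 ACTOne cells with CNG channel (1000/well), endogenous PDE4; membrane potential dye, compounds up to 22.9 uM final. Fluorescence Ex 535/Em 590; RO 20-1724 (100 uM final) as reference.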
A general note: Quantitative high-throughput screening tests each substance at several concentrations.

Test [3] is described as follows: qHTS Assay for Identification of Small Molecule Antagonists for NFkB Signaling Pathway (AID 895; active = well fitted inhibition curve with a large enough effect in the signal ratio, with a control signal flat, not every such curve was filed as active; the % refers to the signal ratio; note: potency is the fitted concentration of half-maximal effect). Particulars: NFkB beta-lactamase reporter cells, FRET ratio 460/530; series mostly up to 38.3 µM. The method in brief:
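NFkB-bla ME-180 cervical carcinoma cells with beta-lactamase reporter under NFkB response element; compounds added, then TNF alpha at 10 pM final (EC50), 5 h at 37 C. LiveBLAzer substrate 2 h, room temperature; emission 460/530 nm at 405 nm excitation.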

A short description of test [4]: qHTS Assay for Identification of Small Molecule Antagonists for Thrombopoietin (TPO) Signaling Pathway (AID 918). Note: potency is the fitted concentration of half-maximal effect; nearly all actives have a fitted effect of over 60% in size. Conditions: TPO-dependent cell signaling reporter, antagonist mode. The method in brief:
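Ba/F3 (murine, hTPO-R, GPIIb-luc reporter); overnight IL-3 withdrawal; cpd + TPO 26 pM final (EC50); 24 h 37 C/5% CO2; Steadylite luminescence after 10 min RT.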

Test [5] has as its target Muscarinic acetylcholine receptor M1 (Rattus norvegicus) (UniProt P08482). The experiment in a line: qHTS Assay for Antagonists of Acetylcholine Muscarinic M1 Receptor: Measurement of IP-One Response (AID 944). Note: nearly all actives have a fitted effect of over 75% in size. Conditions: CHO-M1 cells, IP-One HTRF, antagonist mode; series mostly up to 46.1 µM. The procedure, abridged:
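M1-CHO (rat), 2000 cells/well, overnight recovery; cpd 10 min; carbachol EC80 (200 nM), 30 min, HEPES buffer + 50 mM LiCl pH 7.4; IP-One HTRF, Ex 337, Em 620/665 nm.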

Test [6] deals with Pyruvate kinase PKM (Homo sapiens) (UniProt P14618). Put plainly: qHTS Assay for Inhibitors of Human Muscle Pyruvate Kinase (AID 958). Particulars: purified human PKM enzyme activity; series mostly up to 57.5 µM. The procedure, abridged:
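Luminescence from a luciferase ATP-detection/stop reagent reported PKM2 activity. Reactions contained 0.1 nM purified human enzyme, 0.5 mM PEP, 0.1 mM ADP and 7 mM MgCl2 at pH 7.2, run 1 h at RT.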

For test [7], the target named is alpha-glucosidase (Oryza sativa, rice) (UniProt Q653V4). Put plainly: Counterscreen for Glucocerebrosidase Inhibitors: qHTS Assay for Rice alpha-Glucosidase at pH 5.0 (AID 997).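 Note: 0% = full activity with enzyme and -100% = basal without enzyme.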 Particulars: rice alpha-glucosidase enzyme activity; series mostly up to 76.9 µM. The procedure, abridged: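 Rice alpha-glucosidase (4 nM final) with 400 uM 4-methylumbelliferyl-alpha-D-glucopyranoside in citrate buffer pH 5.0, 20 min at room temperature, stopped at pH 10; fluorescence 365/440 nm, compounds 0.7 nM–77 uM, AC50 from Hill fits.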
Background: The purpose of a counterscreen is to sort out artefacts and off-target activity.

Test [8] concerns the target Pyruvate kinase PKM (Homo sapiens) (UniProt P14618). The experiment in a line: qHTS Assay for Activators of Human Muscle Pyruvate Kinase (AID 954; active = well fitted curve in the direction sought with a large enough effect, not every such curve was filed as active;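 note: 0% = uninhibited enzyme and -100% = no enzyme or full thiadiazolimine inhibition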). Particulars: purified human muscle pyruvate kinase, luciferase-coupled luminescence, 1 h; series mostly up to 57.5 µM. The method in brief: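 Purified human PKM2 (0.1 nM) with 0.5 mM PEP (Km) and 0.1 mM ADP in 50 mM imidazole pH 7.2, KCl, MgCl2, 1 h at room temperature; ATP formed read by coupled luciferase luminescence. Normalized to no-enzyme/110 uM thiadiazolimine inhibition; 0.3 nM enzyme column for activation.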

The target in test [9] is DNA dC->dU-editing enzyme APOBEC-3G (Homo sapiens) (UniProt Q9HC16). The experiment in a line: qHTS for inhibitors of Vif-A3G interactions: Validation (AID 588379). Note: 0% is about no effect. Particulars: Vif-A3G protein interaction assay; series mostly up to 46.1 µM. The procedure, abridged:
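HeLa cells stably expressing Vif and A3G-eYFP, 700 cells/well, incubated overnight at 37 deg C, then exposed to compound overnight at 37 deg C. Inhibition of Vif-mediated degradation read as increased yellow fluorescence (Ex 488/Em 500-530) by laser-scanning cytometry.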

A short description of test [10]: qHTS Assay for Identifying Gametocytocidal Compounds (AID 743244). Note: potency is the fitted concentration of half-maximal effect. Conditions: P. falciparum 3D7 stage III-V gametocytes, alamarBlue, 72 h; max response: stronger effect = lower value. The procedure, abridged: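 P. falciparum 3D7 stage III–V gametocytes (20,000 cells/well) were exposed to compounds for 72 h at 37 °C, 5% CO2. AlamarBlue was then added for 24 h; decreased resorufin fluorescence (Ex 525/Em 598 nm) indicated loss of viability.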

Test [11] in a line: qHTS profiling for inhibitors of Plasmodium falciparum (3D7) proliferation (AID 743322).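 Note: infected erythrocytes exposed to compound for 72 h before lysis; 100% = DMSO vehicle wells and 0% = 0.29 µM artemisinin.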 Conditions: P. falciparum 3D7 proliferation; at 28.7 µM (top of the series) unless noted. The procedure, abridged: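 Erythrocytes infected with P. falciparum (0.3% parasitemia, 2.5% hematocrit) incubated with compounds 72 h at 37 C, 5% CO2. Lysis with saponin/Triton buffer containing SYBR Green I, overnight at room temperature in the dark; DNA fluorescence (485/535 nm) normalised to 0.29 uM artemisinin and DMSO.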

The nature of test [12]: qHTS profiling for inhibitors of Plasmodium falciparum (DD2) proliferation (AID 743323; call rule not given here). Conditions: lower = more inhibition; at 28.7 µM (top of the series) unless noted. The procedure, abridged: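 P. falciparum Dd2-infected erythrocytes (0.3% parasitemia, 2.5% hematocrit) exposed 72 h at 37 C, 5% CO2. Lysis with SYBR Green, overnight at room temperature, fluorescence 485/535 nm; normalized to 0.29 uM artemisinin and DMSO.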

Test [13] in a line: qHTS profiling for inhibitors of Plasmodium falciparum (HB3) proliferation (AID 743324).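 Note: 100% = DMSO vehicle wells and 0% = artemisinin-treated control wells.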 Conditions: Plasmodium falciparum HB3 blood-stage proliferation; at 28.7 µM (top of the series) unless noted. The procedure, abridged: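 P. falciparum HB3 grown in erythrocytes (0.3% parasitemia, 2.5% hematocrit final) with compound for 72 h at 37 C, 5% CO2. Parasite DNA detected by SYBR Green after saponin/triton lysis overnight; normalized to 0.29 uM artemisinin and DMSO.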

Records with an inconclusive call do not appear. Active and inactive are the calls of the source. Unless noted, calls come from the whole dose curve; as a rule, active = well fitted curve in the direction sought with a large enough effect; inconclusive = small, poorly fitted or top-dose-only effect, or another doubt; inactive = no such curve, though single readings can be large; an effect the other way counts as inactive or inconclusive.

Sequence of Pyruvate kinase PKM (Homo sapiens) (P14618 whole entry, looked up): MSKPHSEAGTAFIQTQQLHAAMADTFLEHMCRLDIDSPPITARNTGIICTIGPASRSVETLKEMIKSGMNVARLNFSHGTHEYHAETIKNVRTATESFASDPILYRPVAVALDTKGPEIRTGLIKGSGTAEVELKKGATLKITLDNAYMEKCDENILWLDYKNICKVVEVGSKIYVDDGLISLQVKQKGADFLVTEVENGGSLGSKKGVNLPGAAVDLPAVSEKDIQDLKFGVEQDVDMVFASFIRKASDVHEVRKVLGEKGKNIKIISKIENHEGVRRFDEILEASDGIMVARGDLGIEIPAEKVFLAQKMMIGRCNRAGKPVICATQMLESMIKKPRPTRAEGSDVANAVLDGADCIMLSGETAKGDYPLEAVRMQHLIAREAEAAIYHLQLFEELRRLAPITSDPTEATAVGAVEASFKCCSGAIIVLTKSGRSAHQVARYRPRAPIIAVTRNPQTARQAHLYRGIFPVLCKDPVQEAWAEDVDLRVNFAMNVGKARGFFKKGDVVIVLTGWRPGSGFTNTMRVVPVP
Sequence of DNA dC->dU-editing enzyme APOBEC-3G (Homo sapiens) (Q9HC16 whole entry, looked up): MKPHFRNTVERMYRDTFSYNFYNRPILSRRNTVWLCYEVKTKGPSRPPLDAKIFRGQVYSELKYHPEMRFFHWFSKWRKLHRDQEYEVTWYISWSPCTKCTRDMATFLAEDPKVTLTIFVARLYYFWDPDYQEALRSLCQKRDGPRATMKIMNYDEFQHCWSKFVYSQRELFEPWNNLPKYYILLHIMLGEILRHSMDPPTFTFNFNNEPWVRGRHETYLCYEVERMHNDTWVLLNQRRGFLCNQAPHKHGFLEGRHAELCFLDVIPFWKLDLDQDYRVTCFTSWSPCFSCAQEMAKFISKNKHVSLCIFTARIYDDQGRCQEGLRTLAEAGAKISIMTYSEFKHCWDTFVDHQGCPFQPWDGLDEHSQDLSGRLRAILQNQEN
Sequence of Muscarinic acetylcholine receptor M1 (Rattus norvegicus) (P08482 whole entry, looked up): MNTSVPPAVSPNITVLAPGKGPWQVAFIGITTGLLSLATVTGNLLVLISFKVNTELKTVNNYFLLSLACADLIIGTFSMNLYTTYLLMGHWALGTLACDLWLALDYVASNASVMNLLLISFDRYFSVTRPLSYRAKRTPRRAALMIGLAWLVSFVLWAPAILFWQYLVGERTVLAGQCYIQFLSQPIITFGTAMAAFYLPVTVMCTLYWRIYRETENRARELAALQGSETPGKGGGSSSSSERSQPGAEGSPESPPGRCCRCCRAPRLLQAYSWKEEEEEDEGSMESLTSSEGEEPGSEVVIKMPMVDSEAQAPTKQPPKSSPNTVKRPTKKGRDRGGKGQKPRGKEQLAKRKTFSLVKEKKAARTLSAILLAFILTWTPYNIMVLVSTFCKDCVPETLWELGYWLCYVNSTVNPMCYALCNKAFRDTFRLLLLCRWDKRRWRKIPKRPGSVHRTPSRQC
Sequence of Glucocorticoid receptor (Homo sapiens) (P04150 whole entry, looked up, the tested form may be a part): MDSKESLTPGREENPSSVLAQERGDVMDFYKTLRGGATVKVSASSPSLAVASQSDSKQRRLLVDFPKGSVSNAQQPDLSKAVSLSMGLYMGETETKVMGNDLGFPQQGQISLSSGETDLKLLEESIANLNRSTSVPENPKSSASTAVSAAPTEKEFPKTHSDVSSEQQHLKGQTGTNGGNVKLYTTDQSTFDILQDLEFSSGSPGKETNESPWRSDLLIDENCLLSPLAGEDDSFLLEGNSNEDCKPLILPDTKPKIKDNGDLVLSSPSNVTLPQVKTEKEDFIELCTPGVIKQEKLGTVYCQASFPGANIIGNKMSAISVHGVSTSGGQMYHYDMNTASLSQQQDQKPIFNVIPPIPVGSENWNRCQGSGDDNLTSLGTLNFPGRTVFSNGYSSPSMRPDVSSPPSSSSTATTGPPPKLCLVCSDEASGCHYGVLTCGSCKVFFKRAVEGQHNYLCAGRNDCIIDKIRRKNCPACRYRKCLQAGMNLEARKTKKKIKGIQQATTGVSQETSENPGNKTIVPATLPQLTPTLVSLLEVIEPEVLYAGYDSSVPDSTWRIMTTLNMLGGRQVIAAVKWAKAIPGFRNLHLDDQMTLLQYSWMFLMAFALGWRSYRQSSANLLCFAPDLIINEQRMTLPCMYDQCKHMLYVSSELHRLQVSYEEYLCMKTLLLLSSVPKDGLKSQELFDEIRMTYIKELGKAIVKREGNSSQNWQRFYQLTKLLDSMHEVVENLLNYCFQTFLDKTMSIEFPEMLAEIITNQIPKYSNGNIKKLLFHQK
Sequence of 3',5'-cyclic-AMP phosphodiesterase 4B (Homo sapiens) (Q07343 whole entry, looked up): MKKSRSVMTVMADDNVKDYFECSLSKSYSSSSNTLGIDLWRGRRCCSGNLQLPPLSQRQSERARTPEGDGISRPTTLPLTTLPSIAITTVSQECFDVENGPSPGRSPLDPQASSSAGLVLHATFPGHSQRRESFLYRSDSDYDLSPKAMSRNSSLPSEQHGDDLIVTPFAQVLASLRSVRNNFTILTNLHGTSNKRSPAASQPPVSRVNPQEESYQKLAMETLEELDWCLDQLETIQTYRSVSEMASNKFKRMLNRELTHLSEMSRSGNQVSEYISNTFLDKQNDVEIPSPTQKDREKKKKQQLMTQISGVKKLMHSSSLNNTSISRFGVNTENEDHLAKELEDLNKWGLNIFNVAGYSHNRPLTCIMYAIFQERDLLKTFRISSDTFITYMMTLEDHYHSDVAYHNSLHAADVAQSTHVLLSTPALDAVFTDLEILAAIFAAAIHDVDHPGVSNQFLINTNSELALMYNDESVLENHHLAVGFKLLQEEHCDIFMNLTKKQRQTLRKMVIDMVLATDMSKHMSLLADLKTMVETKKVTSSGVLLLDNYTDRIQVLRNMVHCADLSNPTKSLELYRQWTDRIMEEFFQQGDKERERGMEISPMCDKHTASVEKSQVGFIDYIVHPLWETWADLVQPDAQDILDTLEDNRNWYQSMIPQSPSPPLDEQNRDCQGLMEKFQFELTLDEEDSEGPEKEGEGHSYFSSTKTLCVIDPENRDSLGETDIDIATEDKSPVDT

As for `Oc1cc2c(cc1O)[C@H]1c3ccccc3CN[C@@H]1CC2`, the Potency is > 46 µM (inactive) in [1], 6.31 µM (active) in test [3] and 10 µM (active) in test [4]. In addition, the call in test [2] and in [7] was inactive. Also, the Potency result in test [5] and in test [6] was “inactive” each time.

On to `COC[C@H]1OC(=O)c2coc3c2[C@@]1(C)C1=C(C3=O)[C@H]2CCC(=O)[C@@]2(C)C[C@H]1OC(C)=O`, for which the outcome in test [8], in test [7] and in [9] was inactive.

Turning to `Oc1cc2c(cc1O)[C@H]1c3ccccc3CN[C@H]1CC2`, the outcome in [9] was inactive.

With `C[C@@H]1CC[C@H]2[C@@H](C)C(=O)O[C@@H]3OC4(C)CC[C@@H]1C32OO4` (stereo not given in full), the Potency in test [10] is 0.136 µM (active). Further, the remaining parasite growth % (stronger effect = lower value) in test [11] was -0.139% [at 57.5 µM]. This compound also had an activity, percent of control in test [12] of 0.0598% [at 57.5 µM]. Moreover, the remaining proliferation (% of control), lower = more inhibition in test [13] stood at 0.0815% [at 57.5 µM].

These data come from PubChem BioAssay (NCATS).
